Compound activity: PubChem BioAssay, Broad Institute
RAD52 inh – RAD52 (human) annealing inhibition | P43351 | recombinant RAD52 DNA annealing, FRET fluorescence | inhibition, % at 18.7 µM | 360,000 compounds, 0.46% hits;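 active means every replicate showing at least 50% inhibition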
AF4-AF9 inh – inhibitors of human MLL-AF4/AF9 interaction; inhibition, % at 10 µM; AlphaScreen, biotin-AF4 peptide binding to FLAG-AF9; 350,000 compounds, 0.47% hits; AID 651704;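 active means every replicate reaching a set inhibition limit, whatever the replicate mean, cut at about 25% in these data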;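 further: 0% = plate neutral control median and 100% = total signal loss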
Target sequence (P42568 whole entry, looked up): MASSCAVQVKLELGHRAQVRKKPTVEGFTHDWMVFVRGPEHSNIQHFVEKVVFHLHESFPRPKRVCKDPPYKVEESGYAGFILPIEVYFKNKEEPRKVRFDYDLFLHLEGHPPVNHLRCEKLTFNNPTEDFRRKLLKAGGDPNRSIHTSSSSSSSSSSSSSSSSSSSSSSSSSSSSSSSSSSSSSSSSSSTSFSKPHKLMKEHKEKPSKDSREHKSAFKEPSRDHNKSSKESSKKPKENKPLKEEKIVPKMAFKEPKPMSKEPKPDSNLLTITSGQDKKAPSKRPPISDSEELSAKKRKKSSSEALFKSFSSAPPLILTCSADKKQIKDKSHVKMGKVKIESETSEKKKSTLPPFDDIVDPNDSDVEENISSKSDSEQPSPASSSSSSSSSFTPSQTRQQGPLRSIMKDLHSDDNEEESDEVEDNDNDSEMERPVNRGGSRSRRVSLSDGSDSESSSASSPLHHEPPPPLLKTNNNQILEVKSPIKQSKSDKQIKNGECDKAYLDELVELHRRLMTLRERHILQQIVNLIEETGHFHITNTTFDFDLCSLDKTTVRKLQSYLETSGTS
ERAP1 inh – inhibitors of human ERAP1 aminopeptidase. recombinant ERAP1, Leu-AMC fluorescence, 60 min. inhibition, % at 10.7 µM. 340,000 compounds, 0.15% hits;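 active means mean replicate inhibition of at least 30%, or all replicates individually reaching that 30% level; inactive means mean below 30% and not every replicate reaching it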;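 further: 0% = neutral control wells and 100% = L-leucinethiol positive control wells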
RAD54 branch – blocks human RAD54 Holliday junction branch migration; inhibition, % at 10.4 µM; AID 602329; Q92698; 360,000 compounds, 0.14% hits; FAM/BHQ fluorescence;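 active means mean normalized replicate activity at least 40 and at least half of replicates scoring 40 or more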;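 further: 0% = median of neutral control wells and 100% = median of positive control wells; inhibitors cause a drop in the FAM fluorescence signal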
PGC1a acetyl inh – PGC1a acetylation modulation, inhibitor mode; U2OS PGC1a acetylation, AlphaScreen anti-acetyl-lysine; with virally co-expressed GCN5 acetyltransferase; inhibition, % at 15.6 µM; 350,000 compounds, 0.17% hits; AID 651687;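 active means every replicate shows inhibition of at least 40%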;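 further: 0% = neutral control wells and 100% = positive control wells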
INS-1E GSIS act – primary screen for activators of insulin secretion dependent on glucose, INS-1E cells, GLuc reporter luminescence; INS-1E GLuc reporter insulin secretion, 2-3 h; activation, % at 16.6 µM; 370,000 compounds, 0.61% hits; AID 743287;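 active means lowest replicate activation of at least 40%, so every replicate reaches that level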;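 further: 0% = median of neutral control wells and 100% = median of IBMX positive control wells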
* hit, by the source's call; · = no result given; ! = repeats disagree. Shown are actives, neighbours in structure and some others; about 1.4% of the full set was active somewhere.

SMILES	RAD52 inh	AF4-AF9 inh	ERAP1 inh	RAD54 branch	PGC1a acetyl inh	INS-1E GSIS act
C[C@H](CO)N1C[C@H](C)[C@H](CN(C)Cc2ccc3c(c2)OCO3)OCCCC[C@H](C)Oc2ccc(NS(=O)(=O)c3ccc(Cl)cc3)cc2C1=O	63*	20	-3	-7	-9	-21
c1csc(CNc2ncnc3ccc(-c4ccoc4)cc23)c1	-296	3	-7	1	50*	14
Cc1ccc(S(=O)(=O)N(C)C[C@H]2Oc3ccc(NC(=O)Nc4c(C)noc4C)cc3CC(=O)N([C@H](C)CO)C[C@@H]2C)cc1	0	1	-1	1	2	1
C[C@@H]1CN([C@@H](C)CO)C(=O)CCCn2cc(nn2)CO[C@H]1CN(C)S(=O)(=O)c1cccs1	-13	-1	-2	-5	14	2
NC(=S)N=Nc1c(O)cc(O)c2[nH]c(=O)ccc12	-52	5	52*	·	3	17
C/C=C/c1ccc2c(c1)O[C@@H](CN(C)S(=O)(=O)c1ccc(F)cc1)[C@@H](C)CN([C@@H](C)CO)S2(=O)=O	11	11	0	-6	-30	-16
NC(c1csc(Nc2ccc(C(F)(F)F)cn2)n1)C1CCCCC1 (stereo not drawn)	33	14	3	12	·	533*
CCCCC(=O)Nc1cc2nn(-c3ccc(OC)cc3)nc2cc1C	-4	-2	-4	0	-9	10
C[C@@H]1CN([C@H](C)CO)C(=O)c2cc(N(C)C)ccc2O[C@H]1CN(C)Cc1ccccc1	5	-4	-1	7	-5	6
CCS(=O)(=O)N1CC2(C1)[C@@H](c1ccccc1)[C@H](CO)N2C(=O)C1CCCC1	-2	-1	-3	·	-7	-1
O=C(NC1CCCCCCC1)c1ccc(CNc2c(N3CCOCC3)c(=O)c2=O)cc1	-9	40*	-5	2	-2	-6
CCNC(=O)NC(=O)C(C)OC(=O)c1oc2ccccc2c1CSC1CCCCC1 (stereo not drawn)	·	·	·	1	0	108*
C[C@@H](NC(=O)/C(C#N)=C/c1ccc(O)c(O)c1)c1ccccc1	-22	-1	3	0	0	·
COc1cccc(NC(=O)Nc2ccc3c(c2)OC[C@@H](C)NC[C@H](C)[C@@H](OC)CN(C)C3=O)c1	76*	14	-4	1	2	15
CC(=O)N1[C@@H]2CN(S(C)(=O)=O)C[C@H]1C2c1ccccc1 (stereo partly drawn)	·	·	·	·	·	0
CCNC(=O)C[C@@H]1CC[C@@H]2[C@@H](COc3ccc(NC(=O)c4cccs4)cc3C(=O)N2C)O1	-8	-1	2	3	-5	3
C=CCNC(=O)COc1coc(CN2CCN(C(=O)c3ccco3)CC2)cc1=O	-13	0	4	-7	9	49*
CCOc1cc2nc3c4ccccc4n(C)c3nc2cc1OCC	-11	0	-5	·	·	9
C[C@H]1CN([C@@H](C)CO)C(=O)c2cc(C#CC3CCCC3)cnc2O[C@H]1CN(C)C(=O)Nc1ccccc1	-9	0	1	-5	1	-1
CC(C)Sc1nc2c(cnn2-c2ccccc2)c(=O)[nH]1	-9	36*	7	0	-5	9
CCC1NC(=S)N(C2CCCCC2)C1=O (stereo not drawn)	·	·	·	7	55*	4
Cn1cnc([N+](=O)[O-])c1S(=O)(=O)Nc1ccccc1	-3	-1	-5	3	19	-9
COc1ccc2c3c(n(C)c2c1)[C@H](CO)NCC31CCN(CC2CCCC2)CC1	38	14	0	·	·	30
COc1ccc(NC(=O)c2cc(-c3cccs3)on2)c(OC)c1	-5	34*	-5	0	-5	-1
N#C[C@@H]1[C@@H](c2ccc(C#Cc3cccnc3)cc2)[C@@H](CO)N1C(=O)NC1CCCC1	·	·	·	·	·	-11
SMILES	RAD52 inh	AF4-AF9 inh	ERAP1 inh	RAD54 branch	PGC1a acetyl inh	INS-1E GSIS act
Cn1nnnc1Sc1ncnc2scc(-c3ccc(Cl)cc3)c12	-6	0	2	-1	37	70*
Cc1ccc(-n2nc(C)c3c(C)c(CCC(=O)Nc4ccc(CN5CCCC5)cc4)c(C)nc32)cc1	-12	27*	2	·	-11	-13
C[C@H]1CN([C@@H](C)CO)C(=O)c2ccccc2-c2ccccc2CO[C@H]1CN(C)Cc1ccc2c(c1)OCCN2C	1	34*	-2	-2	-1	14
Cc1ccc(NC(=O)NNS(=O)(=O)c2ccc(Br)cc2)cc1	·	·	·	-6	-1	·
C#CCOCCOCCOCCNc1nc(N2CCN(C(=O)CCCCCCCCCCNC(=O)[C@H](CCCCN)n3cc(CCO)nn3)CC2)nc(N2CCN(C(=O)CCCCCCCCCCNC(=O)[C@H](CCCCN)n3cc(CCO)nn3)CC2)n1	·	·	·	50*	6	·
CCS(=O)(=O)Nc1ccc2c(c1)C(=O)N(C)C[C@@H](OC)[C@@H](C)CN(Cc1ccccn1)[C@@H](C)CO2	-1	-2	-2	·	10	2
Cc1cc2nc(-c3ccccc3)cc(=O)n2[nH]1	-5	49*	3	11	14	13
CCCc1cc(N2CCCC(C(=O)NCc3ccc4c(c3)OCO4)C2)n2ncnc2n1 (stereo not drawn)	-21	-7	0	-9	-3	54*
COc1ccccc1NC(=O)N1CC[C@@H]2[C@H]1c1cc(-c3cccc(F)c3)ccc1N(C)[C@H]2CO	2	7	2	-7	1	5
CC[C@@H]1CC=CC[C@H](C)Oc2ccccc2C(=O)N(C)[C@@H](C(C)C)C(=O)N1 (mixture of isomers)	·	·	·	·	·	-8
COc1ccc(S(=O)(=O)N(C)C[C@@H]2OCCCC[C@@H](C)Oc3ccc(NC(=O)Nc4cccc5ccccc45)cc3C(=O)N([C@@H](C)CO)C[C@H]2C)cc1	3	-14	-6	-4	-18	7
COCC(=O)N1CC(=O)N2[C@@H](CO)[C@H](c3ccc(-c4ccncc4)cc3)[C@@H]2C1	-4	-2	1	·	102*	3
CC(=O)N(C)C[C@@H]1Oc2ccc(N)cc2CC(=O)N(C)C[C@@H]1C	·	·	·	·	·	1
Nc1ncnc(NC2CCS(=O)(=O)C2)c1[N+](=O)[O-] (stereo not drawn)	-16	3	-1	·	3	65*
c1ccc(-c2csc3nnc(SCc4ccc5c(c4)OCO5)n23)cc1	-3	0	0	-3	-7	29
